A short description of assay [1]: qHTS for differential inhibitors of proliferation of Plasmodium falciparum line HB3 (AID 1886).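 Also: parasites grown with compound for 72 h before SYBR Green readout.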 Also: potency is read from the fitted curve at half-maximal effect. The following applies: Potency: Plasmodium falciparum HB3 proliferation inhibition.
The target of assay [2] is Ferritin light chain (Equus caballus) (UniProt P02791). Kind of assay: qHTS Validation Assay for Identification of Novel General Anesthetics (AID 2323). Also: series mostly up to about 77 µM. Put shortly:
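Competitive displacement of profluorescent 1-aminoanthracene (1-AMA, 50% saturated solution in PBS) from 10 uM horse-spleen apoferritin. Compounds incubated 10 min at room temperature; fluorescence read at 380 nm excitation/535 nm emission, normalized to free 1-AMA and complex, fitted with four-parameter Hill equation.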

For assay [3], the target named is ATP-dependent DNA helicase Q1 (Homo sapiens) (UniProt P46063). Kind of assay: qHTS Validation Assay for Inhibitors of RecQ-Like Dna Helicase 1 (RECQ1) (AID 2353). Also: potency is read from the fitted curve at half-maximal effect. Put shortly: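 50 nM RECQ1T1 preincubated 15 min with compound in Tris pH 8.0 buffer with MgCl2, DTT, Tween-20 and 2.5 ug/ml poly(dI-dC); started with 200 nM TAMRA/BHQ-2 forked duplex and 2 mM ATP. Unwinding read as fluorescence (525/598 nm), two reads 2 h apart.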

For assay [4], the target named is RecQ-like DNA helicase BLM (Homo sapiens) (UniProt P54132). In words: qHTS Validation Assay for Inhibitors of Bloom's syndrome helicase (BLM) (AID 2364). Also: potency is read from the fitted curve at half-maximal effect. The essentials: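 50 nM BLM preincubated 15 min at room temperature with compound in pH 8.0 Tris buffer containing 2.5 ug/ml poly(dI-dC); started with 200 nM TAMRA/BHQ-2 forked duplex and 2 mM ATP (final). Unwinding read as TAMRA fluorescence increase, two reads 2 h apart.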

Assay [5] can be described thus: Cytometric Cell-Based qHTS for Inhibitors of the mTORC1 Signaling Pathway in MEF (Tsc2-/-, p53-/-) Cells (AID 2660).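 Also: percent of cells above a phospho-rpS6 to PI ratio cutoff in each well; series mostly up to about 38 µM.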 Put shortly:
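Percent of cells positive for normalized phospho-S6 staining is reported, with the cutoff set from rapamycin (7.5 nM) versus DMSO wells. Tsc2-/-, p53-/- MEFs received compound for 24 hrs.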

Assay [6] is described as follows: High Content Imaging Cell-Based qHTS for Inhibitors of the mTORC1 Signaling Pathway in MEF Cells (AID 2667).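 Also: Tsc2-/- p53-/- MEFs stably re-expressing wild-type Tsc2 exposed 24 h; series mostly up to about 38 µM.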 Put shortly: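 WT MEFs (Tsc2-/-, p53-/- re-expressing Tsc2), in DMEM + 10% FBS, were treated with compound for 24 h at 37 C. Cells were then fixed and stained for phospho-rpS6 Ser235/236 with propidium iodide as cell count. Values are % positive cells, with thresholds set against rapamycin-treated cells.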

Assay [7] in a line: Cytometry Cell-Based qHTS for Inhibitors of the mTORC1 Signaling Pathway in MEF cells (AID 2668).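 Also: Tsc2-/- p53-/- mouse embryonic fibroblasts stably re-expressing wild-type Tsc2; percent cells positive for phospho-rpS6 Ser235/236 relative to propidium iodide stain; series mostly up to about 38 µM.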 Put shortly:
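WT MEFs (Tsc2-/-, p53-/- stably re-expressing WT Tsc2) in DMEM + 10% FBS received compounds 24 hrs after plating, for 24 hrs at 37 degree Celsius. Fixed cells stained with Alexa-488 anti-phospho-rpS6 Ser235/236 and propidium iodide; laser-scanning cytometry read-out.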

Assay [8] is described as follows: Validation screen for small molecules that induce DNA re-replication in MCF 10A normal breast cells (AID 463097). Also: nearly all actives have a fitted effect of over 60% in size. Also: potency is read from the fitted curve at half-maximal effect. Put shortly:
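Readout: Hoechst nuclear fluorescence intensity, 405 ex / 500-530 em, by scanning plate imager; re-replication scored as increase in nuclei with elevated DNA content. Cells exposed to compound 48 hr, 37 C, 5% CO2 beforehand.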

For assay [9], the target named is Ubiquitin carboxyl-terminal hydrolase 2 (Homo sapiens) (UniProt O75604). Kind of assay: qHTS Validation Assay for Inhibitors of Ubiquitin-specific Protease USP2a Using CHOP2 as the Reporter (AID 463106). Put shortly:
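USP2 core (10 nM final) was preincubated with compound 30 min at RT in pH 8.0 Tris/CaCl2/beta-ME/CHAPS buffer. Ub-CHOP2 and reporter substrate (25 nM final each) were then added, with fluorescence (Ex 485/Em 531) read after 60 min. Data were normalized to NEM full inhibition and fitted to concentration-response curves.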

Assay [10] addresses DNA polymerase III PolC-type (Bacillus subtilis (strain 168)) (UniProt P13267). Kind of assay: qHTS Validation Assay for the Inhibitors of DNA Replication in Gram-Positive Bacteria (AID 485295). Also: potency is read from the fitted curve at half-maximal effect. Put shortly:
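Reconstituted B. subtilis holoenzyme (Pol III, beta clamp, SSB, primase) was preincubated with compound at room temperature, then given single-stranded circular M13Gori plus dNTPs and NTPs. EDTA-containing PicoGreen stopped the reaction, and dsDNA product was read by fluorescence.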

Assay [11] has as its target Tumor susceptibility gene 101 protein (Homo sapiens) (UniProt Q99816). Kind of assay: qHTS Validation Assay for Iinhibitors of HIV-1 Budding by Blocking the Interaction of PTAP/TSG101 (AID 485342; calls by dose curve). Put shortly: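 Tsg101 binding domain (10 uM final) in pH 7.5 HEPES/NaCl/Tween 20/EDTA/TCEP buffer was mixed with pin-transferred compounds, then FITC-labeled PTAP peptide (50 nM final) was added; after 20 min at r.t., fluorescence polarization was read.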

Assay [12] is described as follows: qHTS Validation Assay to Find Inhibitors of Chronic Active B-Cell Receptor Signaling (AID 485345; active = well fitted curve in the direction sought with a large enough effect in the main read-out, with a control signal flat, not every such curve was filed as active). The essentials: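 TMD8 ABC-DLBCL cells stably carrying doxycycline-inducible IkappaBalpha–green luciferase fusion plus unfused red luciferase; compounds 46 uM to 3 nM, 4 h at 37C with doxycycline. Corrected green/red luminescence ratio normalized to 10 uM MG-132 and basal cell wells; curves fitted.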

Assay [13] concerns the target Beta-2 adrenergic receptor (Homo sapiens) (UniProt P07550). Kind of assay: qHTS validation assay of beta-arrestin-biased ligands of beta2-adrenergic receptor (AID 485366). Put shortly:
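Luminescence from a tTA-responsive luciferase, induced when recombinant beta-arrestin is recruited to recombinant beta2-AR, served as the agonism signal. Cells were exposed to compound for 18 hr at 37 degrees C; titrations spanned up to 46 microM.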

Assay [14] can be described thus: High Content Imaging Cell-Based qHTS for Inhibitors of the mTORC1 Signaling Pathway in MEF (Tsc2-/-, p53-/-) Cells (AID 2666). Also: potency is read from the fitted curve at half-maximal effect. Put shortly: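 Phospho-rpS6 (Ser235/236) immunofluorescence, normalized and scored as % positive cells using rapamycin and DMSO controls, was read in empty-vector Tsc2-/-, p53-/- MEFs after 24 h compound exposure at 37 C; propidium iodide counted cells.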

The nature of assay [15]: Validation screen for inhibitors of Lassa infection (AID 463096; calls by dose curve; also: potency is read from the fitted curve at half-maximal effect).
Assay [16] addresses ATP-dependent 6-phosphofructokinase (Trypanosoma brucei brucei) (UniProt O15648). Kind of assay: qHTS Validation Assay to Find Inhibitors of T. brucei phosphofructokinase (AID 485368). Also: potency is read from the fitted curve at half-maximal effect. The essentials:
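Activity was normalized between 1x (1.25 nM) PFK wells as no inhibition and enzyme-free wells as full inhibition, from luminescence after ADP-Glo detection of ADP made from 0.5 mM F6P and 0.1 mM ATP over 45 min.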

Records with an inconclusive call do not appear. Activity calls are given as the source filed them. Unless noted, calls follow the shape of the dose curve; as a rule, active = well fitted curve in the direction sought with a large enough effect; inconclusive = small, poorly fitted or top-dose-only effect, or another doubt; inactive = no such curve, though single readings can be large; an effect the other way counts as inactive or inconclusive.

Chain of Beta-2 adrenergic receptor (Homo sapiens) (P07550 whole entry, looked up): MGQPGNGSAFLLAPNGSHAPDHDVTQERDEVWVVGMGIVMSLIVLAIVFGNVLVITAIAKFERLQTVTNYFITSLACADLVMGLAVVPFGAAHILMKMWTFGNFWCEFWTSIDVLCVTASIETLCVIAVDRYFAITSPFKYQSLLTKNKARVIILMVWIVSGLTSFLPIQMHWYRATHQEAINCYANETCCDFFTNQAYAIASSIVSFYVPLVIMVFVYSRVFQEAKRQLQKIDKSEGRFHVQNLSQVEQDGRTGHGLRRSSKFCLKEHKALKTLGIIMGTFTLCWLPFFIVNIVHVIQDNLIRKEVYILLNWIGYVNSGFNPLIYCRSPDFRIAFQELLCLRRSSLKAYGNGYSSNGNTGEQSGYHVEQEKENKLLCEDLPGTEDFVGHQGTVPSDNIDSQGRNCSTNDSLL
Chain of Ubiquitin carboxyl-terminal hydrolase 2 (Homo sapiens) (O75604 whole entry, looked up): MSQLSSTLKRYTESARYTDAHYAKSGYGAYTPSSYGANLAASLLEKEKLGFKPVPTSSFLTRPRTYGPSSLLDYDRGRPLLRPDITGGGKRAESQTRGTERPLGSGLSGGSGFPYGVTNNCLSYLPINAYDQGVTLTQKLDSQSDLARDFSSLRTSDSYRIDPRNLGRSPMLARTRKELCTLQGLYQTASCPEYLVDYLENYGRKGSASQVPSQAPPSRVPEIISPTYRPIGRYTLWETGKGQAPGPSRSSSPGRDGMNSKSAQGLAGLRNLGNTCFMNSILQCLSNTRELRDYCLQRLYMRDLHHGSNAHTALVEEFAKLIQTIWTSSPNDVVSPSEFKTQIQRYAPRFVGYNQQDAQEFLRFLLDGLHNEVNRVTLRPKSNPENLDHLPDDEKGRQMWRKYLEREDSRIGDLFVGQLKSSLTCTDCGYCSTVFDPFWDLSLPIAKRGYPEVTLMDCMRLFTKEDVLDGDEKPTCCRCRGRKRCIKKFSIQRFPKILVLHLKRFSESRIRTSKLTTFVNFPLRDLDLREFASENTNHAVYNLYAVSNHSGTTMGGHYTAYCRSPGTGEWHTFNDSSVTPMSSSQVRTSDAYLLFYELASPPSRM
Chain of RecQ-like DNA helicase BLM (Homo sapiens) (P54132 whole entry, looked up): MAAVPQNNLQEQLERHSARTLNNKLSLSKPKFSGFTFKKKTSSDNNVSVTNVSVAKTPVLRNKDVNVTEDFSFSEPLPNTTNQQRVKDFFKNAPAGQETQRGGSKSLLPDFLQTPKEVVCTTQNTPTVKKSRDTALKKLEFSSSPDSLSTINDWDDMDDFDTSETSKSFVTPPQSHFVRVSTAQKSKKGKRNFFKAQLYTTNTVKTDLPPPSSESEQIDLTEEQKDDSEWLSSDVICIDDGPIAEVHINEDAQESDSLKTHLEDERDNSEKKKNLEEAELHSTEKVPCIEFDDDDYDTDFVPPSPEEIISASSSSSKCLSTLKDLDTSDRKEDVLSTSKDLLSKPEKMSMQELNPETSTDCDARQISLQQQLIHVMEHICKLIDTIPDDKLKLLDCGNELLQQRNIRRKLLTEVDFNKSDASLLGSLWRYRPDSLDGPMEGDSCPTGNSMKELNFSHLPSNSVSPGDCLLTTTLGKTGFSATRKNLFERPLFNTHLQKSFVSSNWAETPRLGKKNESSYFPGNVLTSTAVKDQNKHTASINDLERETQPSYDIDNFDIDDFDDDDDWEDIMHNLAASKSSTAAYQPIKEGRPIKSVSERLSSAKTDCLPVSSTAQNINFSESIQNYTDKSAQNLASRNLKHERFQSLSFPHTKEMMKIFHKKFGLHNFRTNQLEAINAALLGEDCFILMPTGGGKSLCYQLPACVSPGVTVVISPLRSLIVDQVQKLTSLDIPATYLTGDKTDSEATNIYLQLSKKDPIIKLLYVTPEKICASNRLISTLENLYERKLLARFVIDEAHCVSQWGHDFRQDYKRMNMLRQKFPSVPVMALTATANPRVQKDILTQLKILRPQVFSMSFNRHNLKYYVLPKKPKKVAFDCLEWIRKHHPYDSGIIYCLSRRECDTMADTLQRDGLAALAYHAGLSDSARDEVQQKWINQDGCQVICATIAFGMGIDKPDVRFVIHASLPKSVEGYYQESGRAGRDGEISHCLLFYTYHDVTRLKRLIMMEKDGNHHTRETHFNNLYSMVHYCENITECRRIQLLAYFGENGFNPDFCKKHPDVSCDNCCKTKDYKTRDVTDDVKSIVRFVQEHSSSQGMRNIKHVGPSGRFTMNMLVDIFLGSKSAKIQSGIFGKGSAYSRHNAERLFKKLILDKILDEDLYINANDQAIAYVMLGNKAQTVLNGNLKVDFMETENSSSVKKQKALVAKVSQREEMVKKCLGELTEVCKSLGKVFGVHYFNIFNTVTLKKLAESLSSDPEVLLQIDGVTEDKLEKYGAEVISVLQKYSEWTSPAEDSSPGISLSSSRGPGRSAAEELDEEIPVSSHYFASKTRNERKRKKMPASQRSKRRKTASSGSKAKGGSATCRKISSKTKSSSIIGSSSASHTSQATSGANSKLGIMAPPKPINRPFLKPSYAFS
Chain of Ferritin light chain (Equus caballus) (P02791 2-175 limits assumed): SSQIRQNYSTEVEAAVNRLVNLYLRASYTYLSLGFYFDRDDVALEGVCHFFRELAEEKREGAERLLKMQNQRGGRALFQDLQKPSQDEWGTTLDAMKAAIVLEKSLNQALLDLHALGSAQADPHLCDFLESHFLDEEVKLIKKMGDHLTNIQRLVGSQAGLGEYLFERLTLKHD
Chain of DNA polymerase III PolC-type (Bacillus subtilis (strain 168)) (P13267 whole entry, looked up): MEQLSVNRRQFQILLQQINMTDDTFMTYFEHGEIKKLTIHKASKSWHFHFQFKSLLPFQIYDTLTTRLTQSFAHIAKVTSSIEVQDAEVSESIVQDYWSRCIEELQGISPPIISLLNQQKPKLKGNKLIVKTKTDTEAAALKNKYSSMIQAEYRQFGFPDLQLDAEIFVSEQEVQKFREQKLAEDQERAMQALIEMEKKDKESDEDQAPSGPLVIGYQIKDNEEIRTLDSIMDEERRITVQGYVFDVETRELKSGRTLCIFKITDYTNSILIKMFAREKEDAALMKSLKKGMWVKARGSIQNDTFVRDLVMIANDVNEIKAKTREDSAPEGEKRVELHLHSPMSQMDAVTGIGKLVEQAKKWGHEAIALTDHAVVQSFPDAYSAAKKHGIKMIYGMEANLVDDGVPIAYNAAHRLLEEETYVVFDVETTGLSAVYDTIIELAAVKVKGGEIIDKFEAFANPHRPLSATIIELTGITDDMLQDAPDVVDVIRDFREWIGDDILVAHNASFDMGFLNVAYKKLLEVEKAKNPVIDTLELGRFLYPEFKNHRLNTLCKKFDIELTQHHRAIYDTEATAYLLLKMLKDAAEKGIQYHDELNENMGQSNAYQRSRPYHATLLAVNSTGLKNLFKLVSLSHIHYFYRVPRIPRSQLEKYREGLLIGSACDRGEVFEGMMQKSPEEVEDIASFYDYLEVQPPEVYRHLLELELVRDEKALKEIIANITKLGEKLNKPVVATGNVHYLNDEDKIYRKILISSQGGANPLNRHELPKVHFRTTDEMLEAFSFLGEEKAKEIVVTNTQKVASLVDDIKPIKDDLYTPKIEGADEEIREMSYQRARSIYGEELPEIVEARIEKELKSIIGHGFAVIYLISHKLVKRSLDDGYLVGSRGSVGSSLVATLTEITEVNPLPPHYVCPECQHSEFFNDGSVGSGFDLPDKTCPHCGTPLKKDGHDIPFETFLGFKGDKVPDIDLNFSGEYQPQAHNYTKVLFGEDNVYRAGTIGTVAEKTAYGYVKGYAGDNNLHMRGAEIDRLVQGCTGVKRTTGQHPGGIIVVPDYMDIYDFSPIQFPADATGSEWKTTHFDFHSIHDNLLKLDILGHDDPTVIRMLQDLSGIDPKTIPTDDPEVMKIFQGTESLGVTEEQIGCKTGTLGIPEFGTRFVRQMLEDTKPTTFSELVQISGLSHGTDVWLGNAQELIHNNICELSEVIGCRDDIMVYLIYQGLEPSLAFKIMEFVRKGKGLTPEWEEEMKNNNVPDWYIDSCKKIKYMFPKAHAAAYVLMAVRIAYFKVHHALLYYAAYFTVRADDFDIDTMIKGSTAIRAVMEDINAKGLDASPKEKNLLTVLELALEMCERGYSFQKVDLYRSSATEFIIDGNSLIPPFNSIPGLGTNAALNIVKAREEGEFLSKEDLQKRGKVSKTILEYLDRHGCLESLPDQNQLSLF
Chain of ATP-dependent DNA helicase Q1 (Homo sapiens) (P46063 whole entry, looked up): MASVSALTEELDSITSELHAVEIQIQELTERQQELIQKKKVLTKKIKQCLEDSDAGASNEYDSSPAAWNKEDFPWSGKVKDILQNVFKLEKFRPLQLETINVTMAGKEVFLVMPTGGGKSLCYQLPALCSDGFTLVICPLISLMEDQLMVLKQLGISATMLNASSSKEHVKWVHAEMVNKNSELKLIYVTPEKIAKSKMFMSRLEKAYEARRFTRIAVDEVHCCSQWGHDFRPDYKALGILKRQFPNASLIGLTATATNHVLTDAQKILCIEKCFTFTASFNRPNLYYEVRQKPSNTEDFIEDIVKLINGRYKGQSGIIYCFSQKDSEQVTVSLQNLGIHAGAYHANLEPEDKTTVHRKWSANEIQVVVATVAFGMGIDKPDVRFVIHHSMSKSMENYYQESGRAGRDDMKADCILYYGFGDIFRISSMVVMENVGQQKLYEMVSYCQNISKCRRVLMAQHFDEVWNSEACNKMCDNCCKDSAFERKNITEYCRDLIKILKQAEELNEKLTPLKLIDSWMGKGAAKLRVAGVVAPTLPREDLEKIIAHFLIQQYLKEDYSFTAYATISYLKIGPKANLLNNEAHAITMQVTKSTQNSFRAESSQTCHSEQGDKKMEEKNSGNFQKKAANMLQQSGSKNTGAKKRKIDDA

On to `O=[N+]([O-])c1cc(O)c(O)c([N+](=O)[O-])c1`, for which the Potency result in assay [1], in [3], in [4], in [5], in assay [6] and in [7] was “inactive” each time. For the same compound, the Potency result in assay [8], in assay [9], in assay [10] and in [12] was “inactive” in each case. Besides, the outcome in assay [2], in [11] and in assay [13] was inactive.
Consider `NC(Cc1ccc(N(CCCl)CCCl)cc1)C(=O)O` (configuration not stated), for which the Potency in assay [1] is 12.6 µM (active); in assay [15], 8.91 µM (active). The result in [2] and in [13] was inactive. Besides, the Potency result in [3], in assay [4], in assay [14], in [6], in assay [8] and in [9] was “inactive” in each case. In addition, the Potency result in assay [10] and in assay [16] was “inactive” throughout.
Take `CN(N=O)c1cc(O)ccc1O`: the Potency entry in [1], in assay [6], in [15], in assay [8], in [9] and in [12] was “inactive” each time. The compound was called inactive in assay [2] and in assay [11]. The Potency in [3] is 7.94 µM (active); in [4], 28.2 µM (active); in [10], 23.8 µM (active); in assay [16], 7.57 µM (active).
As for `Oc1ccc2c3c1O[C@H]1c4oc5ccccc5c4C[C@@]4(O)C(C2)N(CC2CC2)CCC314` (some centres not stated), the Potency in [1] is 11.2 µM (active); in assay [15], 7.94 µM (active). Moreover, the result in assay [2] and in [11] was inactive. For the same compound, the Potency result in [3], in [4], in assay [5], in [14], in [8] and in assay [9] was “inactive” throughout. The Potency result in assay [10], in assay [12] and in [16] was “inactive” throughout.
In the case of `CP(=O)(O)C1=CCNCC1`, the Potency entry in [1], in [3], in assay [5], in [14], in assay [6] and in assay [15] was “inactive” throughout. Also, the Potency entry in assay [8], in [9], in [10] and in assay [12] was “inactive” throughout. The compound was called inactive in assay [2] and in [13].
Turning to `CCCN(CCC)CCc1c[nH]c2ccc(C(N)=O)cc12`, the Potency entry in [1], in assay [3], in [4], in assay [14], in [6] and in assay [8] was “inactive” each time. Also, the Potency result in assay [9], in assay [10], in [12] and in assay [16] was “inactive” each time. Besides, the call in [2] and in [11] was inactive.
With `CCn1cnc2c(Nc3cccc(Cl)c3)nc(N[C@@H]3CCCC[C@@H]3N)nc21`, the values for the Potency in [1], in assay [14] and in [8] were 8.91 µM (active), 18.5 µM (active) and 3.55 µM (active), respectively. The compound was classed as inactive in assay [2] and in [13]. Further, the Potency result in [3], in assay [4], in assay [9], in assay [10] and in assay [16] was “inactive” each time.
`C[Se]C[C@H](N)C(=O)O`: the Potency entry in [1], in assay [3], in assay [5], in assay [14], in [6] and in assay [7] was “inactive” in each case. The Potency result in assay [15], in [8], in assay [9], in assay [10], in assay [12] and in [16] was “inactive” throughout. In addition, the compound was called inactive in assay [2], in assay [11] and in assay [13].
Consider `NNC(=O)c1ccc(O)cc1`, for which the Potency result in [1], in [3], in assay [5], in assay [14], in [6] and in assay [15] was “inactive” each time. Besides, the Potency entry in assay [8], in [9] and in assay [10] was “inactive” each time. The outcome in assay [2] and in assay [11] was inactive.
With `NCCCP(=O)(O)O`, the Potency result in [1], in [3], in assay [5], in assay [14], in assay [6] and in assay [7] was “inactive” throughout. In addition, the Potency result in assay [15], in assay [8], in assay [9], in [10], in assay [12] and in assay [16] was “inactive” each time. Further, the outcome in [2] and in assay [11] was inactive.
With `Cc1c2ccncc2c(C)c2c1[nH]c1ccccc12`, the Potency is 1.41 µM (active) in assay [1], 10 µM (active) in [3] and 7.08 µM (active) in [8]. Moreover, the outcome in assay [2] and in assay [11] was inactive. For the same compound, the Potency result in [4], in assay [6] and in assay [9] was “inactive” throughout.

(Values after PubChem BioAssay (NCATS).)
